# Shiga toxin inh = blocks Shiga toxin action in Vero cells | Vero cells, Shiga toxin protein synthesis inhibition reporter | 9.2% of 290,000 active | inhibition, % at 38.7 µM; in the data active = inhibition mostly above about 28%, no sharp cut-off; inactive = mostly below about 43%; also: 0% is about no effect
# Cycloheximide cs = affects cycloheximide protein synthesis inhibition readout, counter-screen. AID 2314. cell reporter, cycloheximide protein synthesis inhibition counterscreen. max response, %. 12% of 300,000 active; in the data active = max response mostly above about 13%, no sharp cut-off; inactive = mostly below about 14%; also: read at 38.3 µM for the half of the compounds with a filed dose; 0% is about no effect
# AmpC inh detg = blocks E. coli AmpC beta-lactamase in detergent assay. P00811. AmpC hydrolysis of nitrocefin, absorbance 480 nm, 0.01% Triton. Potency, µM (series often up to 114 µM), inactives show at the highest dose activity change, negative = inhibition, usual class: inhibitors. 0.041% of 370,000 active. AID 485294;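 also: potency is read from the fitted curve at half-maximal effect; 0% = no-compound wells and -100% = no-enzyme wells; nearly all actives have a fitted effect of over 25% in size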
# Target sequence (P00811 whole entry, looked up): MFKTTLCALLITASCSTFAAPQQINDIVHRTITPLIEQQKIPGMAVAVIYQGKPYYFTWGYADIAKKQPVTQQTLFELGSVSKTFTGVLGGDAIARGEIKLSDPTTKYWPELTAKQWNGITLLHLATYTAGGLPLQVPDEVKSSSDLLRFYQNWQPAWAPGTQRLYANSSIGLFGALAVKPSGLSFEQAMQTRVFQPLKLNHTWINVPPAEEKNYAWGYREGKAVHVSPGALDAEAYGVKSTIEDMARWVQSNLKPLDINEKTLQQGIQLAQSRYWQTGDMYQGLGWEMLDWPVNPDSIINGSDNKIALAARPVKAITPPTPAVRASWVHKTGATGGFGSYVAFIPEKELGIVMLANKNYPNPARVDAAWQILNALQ
#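 20 mM phosphate pH 7.0 + 0.01% (detergent screen) or 0.0001% Triton X-100; 5.3 nM AmpC reagent; cpd preinc 15 min RT; nitrocefin (800 uM stock) to start; A480 q20 s × 4 min; Activity was normalised to no-enzyme and no-compound control wells.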
# NS1 function inh = blocks influenza NS1 protein function; Potency, µM (series often up to 46.1 µM), inactives show at the highest dose activity, positive = more growth; 0.4% of 270,000 active; calls by dose curve; also: potency is read from the fitted curve at half-maximal effect; actives are rising curves; nearly all actives have a fitted effect of over 50% in size
#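 Read-out: OD600 growth recovery of NS1-expressing budding yeast. Cells grown overnight at 30C in -URA glucose medium, washed, resuspended and diluted 1:100 in 2% galactose assay medium, pH 6.0. Same strain lacking NS1 served as positive control.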
# AmpC no deterg = inhibitors of E. coli AmpC beta-lactamase without detergent; P00811; AmpC nitrocefin hydrolysis, absorbance 480 nm, 0.0001% Triton; Potency, µM (top dose mostly 57.1 µM), for inactives: at the top dose activity change, negative = inhibition, hits mostly inhibitors; 0.52% of 330,000 active; AID 485341;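 also: potency is read from the fitted curve at half-maximal effect; plate controls were no compound for no effect and no enzyme for full effect; nearly all actives have a fitted effect of over 20% in size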
#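 AmpC (5.3 nM in the dispensed reagent) in 20 mM phosphate pH 7.0 with 0.01% (detergent screen) or 0.0001% Triton X-100 was preincubated with compounds for 15 min at room temperature. Nitrocefin was then added from an 800 uM solution, and hydrolysis was followed at 480 nm.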
# Numbers without * were called inactive; i = inactive; ? = inconclusive; nt = not tested or not shown; [ ] = remark or other dose. This is one part of a sample in which hits are shown more often than they occur. Unless noted, calls follow the shape of the dose curve; as a rule, active = well fitted curve in the direction sought with a large enough effect; inconclusive = small, poorly fitted or top-dose-only effect, or another doubt; inactive = no such curve, though single readings can be large; an effect the other way counts as inactive or inconclusive.
SMILES,Shiga toxin inh,Cycloheximide cs,AmpC inh detg,NS1 function inh,AmpC no deterg
O=C(COC(=O)c1cccnc1Cl)c1ccc2c(c1)OCCO2,87.7*,34.8*,0.9%,9.8%,118.3%
Cc1cc(C)nc(Nc2ccc(N3CCOCC3)cc2)n1,70.4,17.1*,-13.3%,2.3%,21.7%
O=C(O)/C=C\C(=O)Nc1cccc(C(=O)Nc2cccc(O)c2)c1,76.5*,28.1*,4.3%,-1.3%,-21.1%
Cc1ccc(S(=O)(=O)Nc2cccc(C(=O)N3CCC(C(N)=O)CC3)c2)cc1,nt,nt,9.6%,nt,-23.3%
COc1ccc(-c2cc(C(=O)Nc3cccc(S(=O)(=O)NCc4ccco4)c3)c3ccccc3n2)cc1OC,41.0,21.0*,-3.7%,21.0%,2µM*
COc1ccc(C(=O)Nc2ccc(NC(=O)c3cccs3)cc2)cc1OC,nt,nt,15.0%,nt,nt
Cn1c(Sc2nc3ccccc3n2C)nc2ccccc21,17.4,-2.1,0.6%,-18.3%,2.9%
CCSc1nc(N)c2c3c(sc2n1)CN(C)CC3,-2.4,-2.1,-1.9%,8.2%,-22.2%
CC(C)C(=O)Nc1ccc(NC(=S)NC(=O)c2cc3ccccc3o2)cc1,-7.6,6.5,-1.8%,nt,-15.8%
CC1CCN(C2=C(NS(=O)(=O)c3ccc(Br)cc3)C(=O)c3ccccc3C2=O)CC1,38.1*,32.0*,-17.5%,25.5%,-23.0%
O=c1cc(-c2ccccc2)c2cc(Cl)c3c(c2o1)CN(Cc1ccccc1)CO3,nt,nt,17.3%,nt,nt
COc1ccc(OC)c2c1sc(=NC(=O)c1cccc(N3C(=O)CCC3=O)c1)n2C,-2.1,-3.3,?,16.7%,39.8µM*
N=c1oc2cc(O)ccc2cc1C(=O)Nc1nc2ccccc2s1,32.4,64.2*,-2.5%,-8.8%,-8.3%
COC(CSc1nc(N)c2c3c(sc2n1)CN(C)CC3)OC,41.7,30.7*,-6.4%,7.8%,-11.8%
COc1ccc(N2C(=O)c3ccccc3NC2c2ccc(OC)c(CSc3ccccn3)c2)cc1 (stereo unspecified),75.7,56.1*,?,-6.7%,-55.5%
COc1ccc(/C=C(\C#N)C(=O)OCC(=O)Nc2ccc(C(C)(C)C)cc2)cc1,20.6,10.6*,-1.7%,-8.9%,-32.1%
O=C(O)COc1ccccc1/C=N/NC(=O)CSc1nc2ccccc2s1,46.6,8.7,13.7%,11.5%,-27.0%
COc1ccccc1N1Cc2ccccc2C1,3.9,21.3*,-5.4%,8.7%,12.2%
COc1ccccc1-c1cc(C(=O)NCc2ccc(F)cc2)no1,35.3,1.3,?,-30.8%,-16.3%
COc1ccc2c(c1)C(c1ccc3c(c1)OCO3)CC(=O)O2 (stereo unspecified),i,-4.9,nt,nt,nt
COc1ccc(C2CC(=O)c3cnc(N4CCc5ccccc54)nc3C2)c(OC)c1 (stereo unspecified),2.5,-1.0,1.9%,2.1%,4.0%
CN(Cc1ccccc1)C(=O)c1ccc(CSc2nc3cccnc3n2Cc2ccccc2)cc1,nt,nt,18.0%,nt,nt
Cn1ccc(C(=O)Nc2sc3c(c2C(N)=O)CCCCC3)n1,99.4*,57.2*,-1.0%,-3.2%,61.8%
COc1ccc(/C=C(\C#N)C(=O)Nc2cccc(C)n2)cc1,35.5*,25.4*,3.6%,1.4%,-24.4%
COC(=O)Cc1c(C)c2ccc(OC(=O)c3ccco3)cc2oc1=O,-15.9,-8.8,-6.8%,-245.2%,-15.9%
SMILES,Shiga toxin inh,Cycloheximide cs,AmpC inh detg,NS1 function inh,AmpC no deterg
CC(=O)NCCC(=O)Nc1nc(-c2ccc3ccccc3c2)cs1,52.5*,29.3*,0.1%,-1.1%,86.9%
Nc1ccc(C(=O)N/N=C\c2cc(N=Nc3cccc4ccccc34)ccc2O)cc1,30.2,17.9*,-6.0%,6.7%,-43.4%
Cc1ccccc1Nc1nc(N)nc(CN(C)c2ccccc2)n1,49.2,17.5,?,7.3%,-3.5%
CCOc1c(Cl)cc(/C=C/C(=O)N(CC)CC(=O)NCc2cccs2)cc1OC,nt,nt,?,nt,58.8%
CN(c1ccccc1)c1ccc(/C=C(\CCC(=O)O)c2nc3ccccc3s2)cc1[N+](=O)[O-],21.3,16.5*,?,9.0%,-12.9%
O=C(CSc1nnnn1-c1ccccc1)CSc1nnnn1-c1ccccc1,7.8,1.2,-12.5%,18.1%,-21.5%
O=C(/N=C1/c2ccccc2CN1c1ccccc1)Nc1ccccc1,12.1,11.5,-1.4%,-4.6%,-30.8%
Cc1ccc(-n2ncc3c(SCc4ccccc4)ncnc32)cc1,20.2,19.9*,?,-1.1%,-18.9%
O=C(Nc1ccccc1)c1ccsc1,54.3,27.0*,-2.4%,-8.7%,-24.6%
COc1ccc(NC(=O)CSc2nc(C)cc(C)n2)cc1,-22.3,-6.6,-4.2%,6.8%,-5.0%
CCN(CC)CCOC(=O)c1ccc(N/C=C(/C#N)c2nc(-c3ccc(OC)cc3)cs2)cc1,7.3,-1.7,4.9%,9.6%,95.2%
COC(=O)C1(C)Nc2ccccc2C(=O)N1c1ccccc1C (stereo unspecified),2.2,-1.8,?,13.6%,1µM*
CC(C)(C)c1csc(NNC(=O)c2ccc(Cl)cc2)n1,63.7*,28.8*,-4.2%,-38.6%,-28.7%
CCn1ncc(Br)c1C(=O)Nc1cccc(F)c1,15.7,13.3,0.1%,nt,-13.5%
Oc1ccc2ccccc2c1C=Nc1ccccc1-c1nc2ccccc2[nH]1,58.8*,42.5*,-8.8%,-222.2%,-28.2%
Cc1ccccc1Oc1nc2c(C)cccn2c(=O)c1/C=C(\C#N)C(=O)Nc1c(C)n(C)n(-c2ccccc2)c1=O,-3.5,-2.4,-10.9%,-4.8%,117.0%
C[C@]12CC[C@H]3c4ccc(O)cc4CC[C@@H]3[C@H]1CC[C@@H]2OP(=O)(O)O,nt,nt,nt,-0.5%,nt
CSc1nc2ccc(NC(=O)C3=NNC(=O)CC3)cc2s1,46.6,16.5*,-6.5%,-0.1%,-31.1%
CCOC(=O)CSc1ncnc2c1cnn2-c1ccc(C)cc1,-3.8,-1.7,?,-0.6%,-13.4%
Cc1cc2oc(=O)cc(CN3CCC(C)CC3)c2cc1C,23.9,20.0*,4.3%,0.0%,-21.6%
O=C(c1cc(-c2ccccc2)on1)N1CCN(C(=O)c2ccco2)CC1,38.2,19.1*,?,-28.1%,0.3%
COc1ccc(-c2cn3nc(N4CCC(C(=O)Nc5cccc(OC)c5)CC4)sc3n2)cc1,nt,nt,-5.0%,nt,nt
Cn1c(=O)c2c(nc(NCCCN3CCOCC3)n2Cc2ccc(Cl)cc2)n(C)c1=O,-13.8,9.8,5.6%,?,79.5%
CCOC(=O)c1ccccc1NC(=O)CN(c1ccc(OCC)cc1)S(C)(=O)=O,-14.5,-1.3,2.0%,-3.1%,-2.4%
Cn1c(=O)c2c(c3ccccc31)OC(=O)CC2c1ccc(C(F)(F)F)cc1 (stereo unspecified),nt,nt,1.2%,nt,nt
O=C(/C=C/c1ccco1)Nc1ccc(N2CCCC2)cc1,66.0*,68.0*,-13.8%,15.6%,-24.4%
Cc1csc2nc(CCNS(=O)(=O)c3cccs3)cn12,32.4,18.1*,-15.6%,-9.7%,-22.2%
Cc1ccc(Cl)c(OCC(=O)NCc2ccco2)c1,33.1,23.9*,?,3.1%,-19.5%
COc1ccc2oc(C(=O)OC(C)C(=O)N3C(C)CCCC3C)c(C)c2c1 (stereo unspecified),nt,nt,nt,nt,115.5%
CC(=O)NC1C(OCc2ccccc2)OC2COC(c3ccccc3)OC2C1OCC(=O)O (stereo unspecified),33.1,40.7*,-3.8%,8.5%,4.8%
